Laboratory results from the supplement of paper PMC8728848.
This excerpt belongs to a sample that is enriched for the strongest signals.

Assays:
Assay in all cases: glycan array binding signal (z-score within array); higher = stronger binding
Conditions in all cases: glycan notation: IUPAC condensed, linker removed
[1] = molecular target: Fuc(a1-2)Gal(b1-3)GalNAc
Method in brief: (§1)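 The binding signal is a Z-score computed within each array and averaged over linkers. Arrays of the same protein sequence at different concentrations or buffers were also averaged together. Data originate from 3228 arrays in the Consortium for Functional Glycomics database, kept only where the protein sequence was available.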

[2] = molecular target: Fuc(a1-2)Gal(b1-4)GlcNAc(b1-6)GalNAc
Method in brief: as §1

[3] = molecular target: Fuc(a1-2)Gal(b1-4)[Fuc(a1-3)]GlcNAc(b1-3)GalNAc
Method in brief: as §1

[4] = molecular target: Fuc(a1-2)[Gal(a1-3)]Gal
Method in brief: as §1

[5] = molecular target: Fuc(a1-2)[Gal(a1-3)]Gal(b1-3)GalNAc
Method in brief: as §1

[6] = molecular target: Fuc(a1-2)[Gal(a1-3)]Gal(b1-4)GlcNAc(b1-6)GalNAc
Method in brief: as §1

[7] = molecular target: Fuc(a1-2)[GalNAc(a1-3)]Gal(b1-3)GalNAc(a1-3)[Fuc(a1-2)]Gal(b1-4)GlcNAc
Method in brief: as §1

[8] = molecular target: Fuc(a1-2)[GalNAc(a1-3)]Gal(b1-4)Glc
Method in brief: as §1

[9] = molecular target: Fuc(a1-2)[GalNAc(a1-3)]Gal(b1-4)GlcNAc(b1-2)Man
Method in brief: as §1

[10] = molecular target: Fuc(a1-2)[GalNAc(a1-3)]Gal(b1-4)[Fuc(a1-3)]GlcNAc
Method in brief: as §1

[11] = molecular target: Fuc(a1-2)[GalNAc(a1-4)]Gal(b1-4)GlcNAc
Method in brief: as §1

[12] = molecular target: Fuc(a1-2)[GalNAc(b1-3)]Gal
Method in brief: as §1

[13] = molecular target: Fuc(a1-3)[Gal(b1-4)]GlcNAc(b1-2)Man(a1-6)[Gal(b1-4)GlcNAc(b1-2)Man(a1-3)]Man(b1-4)GlcNAc(b1-4)GlcNAc
Method in brief: as §1

[14] = molecular target: Gal(a1-3)Gal(b1-3)GlcNAc(b1-6)GalNAc
Method in brief: as §1

[15] = molecular target: Gal(a1-3)Gal(b1-3)[Fuc(a1-4)]GlcNAc(b1-2)Man(a1-3)[Gal(a1-3)Gal(b1-3)[Fuc(a1-4)]GlcNAc(b1-2)Man(a1-6)]Man(b1-4)GlcNAc(b1-4)GlcNAc
Method in brief: as §1

[16] = molecular target: Gal(a1-3)Gal(b1-4)GlcNAc(b1-2)Man(a1-3)[Gal(a1-3)Gal(b1-4)GlcNAc(b1-2)Man(a1-6)]Man(b1-4)GlcNAc(b1-4)GlcNAc
Method in brief: as §1

[17] = molecular target: Gal(a1-3)Gal(b1-4)GlcNAc(b1-6)GalNAc
Method in brief: as §1

[18] = molecular target: Gal(a1-4)Gal(b1-4)GlcNAc(b1-2)Man(a1-3)[Gal(a1-4)Gal(b1-4)GlcNAc(b1-2)Man(a1-6)]Man(b1-4)GlcNAc(b1-4)GlcNAc
Method in brief: as §1

[19] = molecular target: Gal(b1-3)GlcNAc(b1-6)GalNAc
Method in brief: as §1

[20] = molecular target: Gal(b1-4)GlcNAc
Method in brief: as §1

[21] = molecular target: Gal(b1-4)GlcNAc(b1-3)Gal(b1-4)Glc
Method in brief: as §1

[22] = molecular target: Gal(b1-4)GlcNAc(b1-3)Gal(b1-4)GlcNAc(b1-3)GalNAc
Method in brief: as §1

[23] = molecular target: Gal(b1-4)GlcNAc(b1-6)Gal(b1-4)GlcNAc(b1-6)GalNAc
Method in brief: as §1

[24] = molecular target: Gal(b1-4)GlcNAc(b1-6)GalNAc
Method in brief: as §1

[25] = molecular target: GalNAc(b1-3)Gal
Method in brief: as §1

[26] = molecular target: GalNAc(b1-3)Gal(a1-6)Gal(b1-4)Glc
Method in brief: as §1

[27] = molecular target: GalNAc(b1-4)GlcNAc(b1-3)GalNAc(b1-4)GlcNAc
Method in brief: as §1

[28] = molecular target: GlcNAc(a1-4)Gal(b1-3)GlcNAc
Method in brief: as §1

[29] = molecular target: GlcNAc(b1-3)Gal(b1-4)GlcNAc(b1-3)Gal(b1-4)GlcNAc
Method in brief: as §1

[30] = molecular target: GlcNAc(b1-3)Gal(b1-4)GlcNAc(b1-3)GalNAc
Method in brief: as §1

[31] = molecular target: Man(a1-3)[Man(a1-6)]Man(b1-4)GlcNAc(b1-4)GlcNAc
Method in brief: as §1

[32] = molecular target: Man(b1-4)GlcNAc
Method in brief: as §1

[33] = molecular target: Neu5Ac(a2-3)Gal(b1-3)GlcNAc(b1-3)GalNAc
Method in brief: as §1

[34] = molecular target: Neu5Ac(a2-3)Gal(b1-3)[GlcNAc(b1-6)]GalNAc
Method in brief: as §1

[35] = molecular target: Neu5Ac(a2-3)Gal(b1-4)Glc
Method in brief: as §1

[36] = molecular target: Neu5Ac(a2-3)Gal(b1-4)GlcNAc(b1-3)Gal(b1-3)GlcNAc
Method in brief: as §1

[37] = molecular target: Neu5Ac(a2-3)Gal(b1-4)GlcNAc(b1-6)GalNAc
Method in brief: as §1

[38] = molecular target: Neu5Ac(a2-3)Gal(b1-4)[Fuc(a1-3)]GlcNAc(b1-6)[Neu5Ac(a2-3)Gal(b1-3)]GalNAc
Method in brief: as §1

[39] = molecular target: Neu5Ac(a2-6)Gal(b1-3)GlcNAc(b1-3)[Gal(b1-4)GlcNAc(b1-6)]Gal(b1-4)Glc
Method in brief: as §1

[40] = molecular target: Neu5Ac(a2-6)Gal(b1-4)GlcNAc(b1-2)Man
Method in brief: as §1

[41] = molecular target: Neu5Ac(a2-8)Neu5Ac(a2-3)[GalNAc(b1-4)]Gal(b1-4)Glc
Method in brief: as §1

[42] = molecular target: Neu5Ac(b2-6)Gal(b1-4)GlcNAc
Method in brief: as §1

[43] = molecular target: Neu5Gc(a2-3)Gal(b1-3)GlcNAc
Method in brief: as §1

[44] = molecular target: Neu5Gc(a2-3)Gal(b1-4)GlcNAc
Method in brief: as §1

[45] = molecular target: Neu5Gc(a2-8)Neu5Ac(a2-3)Gal(b1-4)GlcNAc
Method in brief: as §1

B1: MGL6A (Homo sapiens) (protein)
chain: MTRTYENFQYLENKVKVQGFKNGPLPLQSLLQRLCSGPCHLLLSLGLGLLLLVIICVVGFQNSKFQRDLVTLRTDFSNFTSNTVAEIQALTSQGSSLEETIASLKAEVEGFKQERQAVHSEMLLRVQQLVQDLKKLTCQVATLNNNGEEASTEGTCCPVNWVEHQDSCYWFSHSGMSWAEAEKYCQLKNAHLVVINSREEQNFVQKYLGSAYTWMGLSDPEGAWKWVDGTDYATGFQNWKPGQPDDWQGHGLGGGEDCAHFHPDGRWNDDVCQRPYHWVCEAGLGQTSQESH
In the case of B1, the “glycan array binding signal (z-score)” value [1] is reported as -0.261, the “glycan array binding signal (z-score)” value [2] is reported as 4.02 and the “glycan array binding signal (z-score)” value [3] is reported as -0.238. The “glycan array binding signal (z-score)” value [4] was -0.261, the “glycan array binding signal (z-score)” value [5] was -0.249 and the “glycan array binding signal (z-score)” value [6] was -0.27. The “glycan array binding signal (z-score)” value [7] was 0.966, the “glycan array binding signal (z-score)” value [8] was 0.534 and the “glycan array binding signal (z-score)” value [9] was -0.017. For the same binder, the “glycan array binding signal (z-score)” value [10] was -0.22, the “glycan array binding signal (z-score)” value [11] was 4.68 and the “glycan array binding signal (z-score)” value [12] was 4.73. For the same binder, the “glycan array binding signal (z-score)” value [13] was 1.06, the “glycan array binding signal (z-score)” value [14] was 4.29 and the “glycan array binding signal (z-score)” value [15] was -0.221. The “glycan array binding signal (z-score)” value [16] was -0.225, the “glycan array binding signal (z-score)” value [17] was 4.16 and the “glycan array binding signal (z-score)” value [18] was -0.244. For the same binder, the “glycan array binding signal (z-score)” value [19] was 3.91, the “glycan array binding signal (z-score)” value [20] was -0.075 and the “glycan array binding signal (z-score)” value [21] was -0.284. For the same binder, the “glycan array binding signal (z-score)” value [22] was -0.303, the “glycan array binding signal (z-score)” value [23] was -0.256 and the “glycan array binding signal (z-score)” value [24] was 4.67. For the same binder, the “glycan array binding signal (z-score)” value [25] was 4.13, the “glycan array binding signal (z-score)” value [26] was 4.47 and the “glycan array binding signal (z-score)” value [27] was 3.79. For the same binder, the “glycan array binding signal (z-score)” value [28] was -0.306, the “glycan array binding signal (z-score)” value [29] was 0.5 and the “glycan array binding signal (z-score)” value [30] was -0.327. For the same binder, the “glycan array binding signal (z-score)” value [31] was -0.224, the “glycan array binding signal (z-score)” value [32] was -0.258 and the “glycan array binding signal (z-score)” value [33] was -0.273. The “glycan array binding signal (z-score)” value [34] was -1.57, the “glycan array binding signal (z-score)” value [35] was -0.45 and the “glycan array binding signal (z-score)” value [36] was -0.277. The “glycan array binding signal (z-score)” value [37] was 3.89, the “glycan array binding signal (z-score)” value [38] was -0.153 and the “glycan array binding signal (z-score)” value [39] was -0.259. For the same binder, the “glycan array binding signal (z-score)” value [40] was -0.302, the “glycan array binding signal (z-score)” value [41] was 2.18 and the “glycan array binding signal (z-score)” value [42] was -0.277. For the same binder, the “glycan array binding signal (z-score)” value [43] was -0.256, the “glycan array binding signal (z-score)” value [44] was -0.228 and the “glycan array binding signal (z-score)” value [45] was -0.273.
